# “And” between values parts separate entries of the source, which are not always exact repeats. Equal values may be shown once. In all, about 5,500 compounds went through this assay and about 2,000 (36%) were called active. Not shown: some 18% with an inconclusive outcome. This is one part of the list. Unmarked numbers belong to inactive results. Rule as the data show it: active = normalized growth mostly below about 0.91 (no sharp cut-off); inconclusive = no clear call, values can overlap the other calls; inactive = mostly above about 0.92.
# Assay: chemical genetic growth profiling, strain panel (AID 1159580);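 also: tested at 20 µM; growth read once vehicle control cultures reached saturation at 30 °C; 1 = growth at the plate median or of vehicle wells; lower values mean less growth of the strain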
# Conditions: S. cerevisiae deletion strains, growth OD
smiles,measurement,setting,value
CN1CCN(C2=Nc3cc(Cl)ccc3Nc3ccccc32)CC1,normalized growth,"locus YAL013W, strain DEP1, hits give low values",1.02
same,normalized growth,"locus YAL021C, strain ccr4, hits give low values",0.991
same,normalized growth,"locus YAL026C, strain drs2, hits give low values",0.953
same,normalized growth,"locus YAL030W, strain snc1, hits give low values",1.01
same,normalized growth,"locus YAL040C, strain CLN3, hits give low values",1.01
same,normalized growth,"locus YBL061C, strain skt5, hits give low values",0.968
same,normalized growth,"locus YBR009C, strain hhf1, hits give low values",1.01
same,normalized growth,"locus YBR021W, strain FUR4, hits give low values",0.979
same,normalized growth,"locus YBR023C, strain chs3, hits give low values",0.987
same,normalized growth,"locus YBR171W, strain sec66, hits give low values",0.975
same,normalized growth,"locus YBR229C, strain ROT2, hits give low values",1.01
same,normalized growth,"locus YBR231C, strain swc5, hits give low values",0.988
same,normalized growth,"locus YBR279W, strain paf1, hits give low values",0.983
same,normalized growth,"locus YCL011C, strain gbp2, hits give low values",0.984
same,normalized growth,"locus YCL016C, strain dcc1, hits give low values",0.954
same,normalized growth,"locus YCL029C, strain bik1, hits give low values",1.01
same,normalized growth,"locus YCL061C, strain MRC1 (second series), hits give low values",1
same,normalized growth,"locus YCL061C, strain MRC1, hits give low values",0.984
same,normalized growth,"locus YCL069W, strain vba3, hits give low values",0.981
same,normalized growth,"locus YCR088W, strain abp1, hits give low values",0.985
same,normalized growth,"locus YDL005C, strain med2, hits give low values",0.984
same,normalized growth,"locus YDL035C, strain GPR1, hits give low values",1
same,normalized growth,"locus YDL040C, strain nat1, hits give low values",1
same,normalized growth,"locus YDL074C, strain BRE1, hits give low values",0.935
same,normalized growth,"locus YDL101C, strain DUN1, hits give low values",0.996
same,normalized growth,"locus YDL134C, strain PPH21, hits give low values",0.991
same,normalized growth,"locus YDL185W, strain tfp1, hits give low values",1.01
same,normalized growth,"locus YDL192W, strain arf1, hits give low values",1.02
same,normalized growth,"locus YDR001C, strain nth1, hits give low values",0.989
same,normalized growth,"locus YDR069C, strain doa4, hits give low values",0.968
same,normalized growth,"locus YDR101C, strain arx1, hits give low values",1
same,normalized growth,"locus YDR137W, strain rgp1, hits give low values",1.15 [resistant] (active)
same,normalized growth,"locus YDR150W, strain NUM1, hits give low values",1.01 and 0.991
same,normalized growth,"locus YDR159W, strain sac3, hits give low values",0.948
same,normalized growth,"locus YDR162C, strain NBP2, hits give low values",0.97
same,normalized growth,"locus YDR195W, strain ref2",1.04
same,normalized growth,"locus YDR297W, strain sur2, hits give low values",0.976
same,normalized growth,"locus YDR318W, strain mcm21, hits give low values",1.02
same,normalized growth,"locus YDR334W, strain swr1, hits give low values",0.98
same,normalized growth,"locus YDR335W, strain msn5, hits give low values",0.977
same,normalized growth,"locus YDR363W, strain ESC2, hits give low values",0.884
same,normalized growth,"locus YDR388W, hits give low values",1.02
same,normalized growth,"locus YDR392W, strain spt3, hits give low values",0.801
same,normalized growth,"locus YDR502C, strain sam2, hits give low values",0.994
same,normalized growth,"locus YEL003W, strain gim4, hits give low values",0.987
same,normalized growth,"locus YEL037C, strain rad23, hits give low values",0.979
same,normalized growth,"locus YEL061C, strain CIN8 (second series), hits give low values",0.977
same,normalized growth,"locus YEL061C, strain CIN8, hits give low values",1.05
same,normalized growth,"locus YER002W, strain NOP16, hits give low values",0.997
same,normalized growth,"locus YER015W, strain faa2, hits give low values",0.991
same,normalized growth,"locus YER016W, strain bim1, hits give low values",0.966
same,normalized growth,"locus YER110C, hits give low values",1.03
same,normalized growth,"locus YER111C, strain swi4, hits give low values",0.975
same,normalized growth,"locus YER155C, strain BEM2 (second series), hits give low values",0.802 (active)
same,normalized growth,"locus YER155C, strain BEM2, hits give low values",1.01
same,normalized growth,"locus YER167W, strain BCK2, hits give low values",1
same,normalized growth,"locus YFR010W, strain ubp6, hits give low values",1.02
same,normalized growth,"locus YGL078C, strain dbp3, hits give low values",1.01
same,normalized growth,"locus YGL086W, strain mad1, hits give low values",1.02
same,normalized growth,"locus YGL167C, strain pmr1, hits give low values",0.989
same,normalized growth,"locus YGL173C, strain kem1, hits give low values",0.98
same,normalized growth,"locus YGL227W, strain vid30, hits give low values",0.969
same,normalized growth,"locus YGL240W, strain doc1, hits give low values",1.03
same,normalized growth,"locus YGL248W, strain PDE1, hits give low values",0.99
same,normalized growth,"locus YGL253W, strain hxk2, hits give low values",0.982
same,normalized growth,"locus YGR078C, strain PAC10, hits give low values",0.975 and 1.01
same,normalized growth,"locus YGR135W, strain pre9, hits give low values",0.987
same,normalized growth,"locus YGR229C, strain SMI1, hits give low values",0.948
same,normalized growth,"locus YGR252W, strain gcn5, hits give low values",0.994
same,normalized growth,"locus YHR013C, strain ard1, hits give low values",0.917
same,normalized growth,"locus YHR027C, strain rpn1, hits give low values",0.985
same,normalized growth,"locus YHR030C, strain SLT2, hits give low values",1.02 and 1.07
same,normalized growth,"locus YHR079C, strain IRE1 (second series), hits give low values",1.03
same,normalized growth,"locus YHR079C, strain IRE1, hits give low values",1.03
same,normalized growth,"locus YHR094C, strain hxt1, hits give low values",1.02
same,normalized growth,"locus YHR129C, strain ARP1, hits give low values",1.01
same,normalized growth,"locus YHR142W, strain chs7, hits give low values",0.949
same,normalized growth,"locus YHR200W, strain rpn10, hits give low values",1.01
same,normalized growth,"locus YIL066C, strain RNR3, hits give low values",1.01
same,normalized growth,"locus YIL073C, strain SPO22, hits give low values",1.1
same,normalized growth,"locus YIL125W, strain kgd1, hits give low values",1.02
same,normalized growth,"locus YIR030C, strain dcg1, hits give low values",1.02
same,normalized growth,"locus YJL092W, strain hpr5, hits give low values",0.985
same,normalized growth,"locus YJL095W, strain BCK1 (second series), hits give low values",0.991
same,normalized growth,"locus YJL095W, strain BCK1, hits give low values",0.945 and 1.05
same,normalized growth,"locus YJL115W, strain asf1, hits give low values",0.969
same,normalized growth,"locus YJL129C, strain trk1, hits give low values",0.969
same,normalized growth,"locus YJL134W, strain LCB3, hits give low values",1.01
same,normalized growth,"locus YJL154C, strain vps35, hits give low values",0.981
same,normalized growth,"locus YJL164C, strain tpk1, hits give low values",0.999
same,normalized growth,"locus YJL166W, strain qcr8, hits give low values",1
same,normalized growth,"locus YJL168C, strain set2, hits give low values",1.03
same,normalized growth,"locus YJL187C, strain SWE1 (second series), hits give low values",1
same,normalized growth,"locus YJR043C, strain POL32, hits give low values",1.02
